ZTA counter: counter-screen for EBNA-1 inhibitors: inhibitors of Epstein-Barr virus ZTA | inhibition, % at 11 µM | AID 2234 | ZTA-DNA binding, fluorescence polarization | actives 0.15% (n = 320,000) | P03206; in the data active = inhibition above about 33%
Target sequence (P03206 whole entry, looked up): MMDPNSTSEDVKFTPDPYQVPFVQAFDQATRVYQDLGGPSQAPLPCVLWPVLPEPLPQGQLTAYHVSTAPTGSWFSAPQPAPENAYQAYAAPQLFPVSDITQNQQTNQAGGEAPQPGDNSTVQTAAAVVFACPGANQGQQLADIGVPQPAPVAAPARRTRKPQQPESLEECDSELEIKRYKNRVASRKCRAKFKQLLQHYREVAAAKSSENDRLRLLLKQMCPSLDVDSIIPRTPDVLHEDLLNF
LYPLA1 counter: counter-screen for PME1 inhibitors: inhibitors of human LYPLA1; actives 0.16% (n = 320,000); inhibition, % at 5.9 µM; O75608; recombinant LYPLA1, FP-Rh probe fluorescence polarization;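 active = inhibition above the mean of all tested compounds plus 3 SD, set per campaign, cut at about 14% in these data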;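 note: inhibitors block serine hydrolase probe labeling of LYPLA1 so polarization falls; 0% = enzyme with DMSO and 100% = wells lacking LYPLA1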
Target sequence (O75608 whole entry, looked up): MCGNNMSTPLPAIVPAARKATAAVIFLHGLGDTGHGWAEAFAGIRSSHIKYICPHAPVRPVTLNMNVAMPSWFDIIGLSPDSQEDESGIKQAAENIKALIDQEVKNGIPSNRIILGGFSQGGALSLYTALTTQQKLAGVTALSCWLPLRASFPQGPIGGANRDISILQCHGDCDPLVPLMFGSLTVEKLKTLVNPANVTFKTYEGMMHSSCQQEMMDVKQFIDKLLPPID
EBNA-1 inhibitor: blocks EBNA-1 binding to DNA | actives 0.34% (n = 300,000) | EBNA-1 DNA binding, fluorescence polarization | inhibition, % at 14.8 µM; in the data active = inhibition above about 28%
LANA-H2A inh: blocks KSHV LANA binding to histone H2A/H2B. Q9QR71. cell-free LANA-H2A/H2B peptide, fluorescence polarization. inhibition, % (concentration not given with the values). actives 0.6% (n = 320,000). AID 2629; in the data active = inhibition mostly above about 10%, no sharp cut-off; inactive = mostly below about 6.7%
LYPLA2 inh: LYPLA2 (human) inhibition in PME1 counter-screen; O95372; recombinant LYPLA2, FP-Rh probe fluorescence polarization; inhibition, % at 5.9 µM; actives 0.38% (n = 320,000);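 active = inhibition above the screen-wide mean plus 3 SD, limit set per campaign, cut at about 26% in these data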;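 note: 0% = LYPLA2 with DMSO and 100% = wells lacking LYPLA2 enzyme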
EBNA-1 confirm: EBNA-1 (EBV) inhibition, confirmation; shares compounds with EBNA-1 inhibitor; Recombinant EBNA-1 DBD, Cy5-DNA fluorescence polarization; AID 2292; actives 35% (n = 830); inhibition, % at 14.8 µM;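 active = mean inhibition across replicates above a set limit taken from the earlier primary screen, cut at about 28% in these data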;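 note: plate controls were EBNA-1 protein with DMSO for no effect and wells lacking EBNA-1 for full effect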
ZTA DNA inh trip: blocks Epstein-Barr virus ZTA in triplicate, EBNA-1 counter-screen. shares compounds with EBNA-1 inhibitor. Zta-ZRE DNA binding, Cy5 fluorescence polarization. inhibition, % at 11.1 µM. 830 tested, under 10 active;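 active = mean inhibition over triplicates above a set limit taken from the primary EBNA-1 screen, cut at about 37% in these data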;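 note: purified full length Zta protein with Cy5 labeled ZRE DNA probe; 0% = Zta with DMSO and 100% = wells lacking Zta protein; inhibitors lower polarization by freeing the labeled DNA probe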
Numbers without * were called inactive; / = not tested or not shown; + = active, no number. Sampled rows, rich in hits. Any-hit rate of the full collection: about 1.4%.

SMILES	ZTA counter	LYPLA1 counter	EBNA-1 inhibitor	LANA-H2A inh	LYPLA2 inh	EBNA-1 confirm	ZTA DNA inh trip
CCCCCNC(=O)c1c[nH]c2ccc(S(=O)(=O)N3CCC4(CC3)OCCO4)cc2c1=O	5	-1	29*	6	-5	4	2
COc1ccc(C/C(N)=N/OC(=O)CCc2ccccc2)cc1	-3	-2	-8	0	2	/	/
Nc1c(C(=O)Nc2ccccc2)sc2nc(-c3ccco3)ccc12	19	-11	54*	-6	2	59*	11
Cc1cc(N2CCN(CC(O)C(F)(F)F)CC2)c2ccccc2n1 (stereo unspecified)	13	0	+	-3	-1	-2	-13
NS(=O)(=O)c1ccc(NC(=O)/C=C/c2cccs2)cc1	0	-7	55*	2	-9	1	0
Cc1ccc(S(=O)(=O)N2CCN(S(=O)(=O)N3CCC(C)CC3)CC2)cc1C	1	-3	13	1	2	/	/
N#CCCCc1cc2ccccc2cn1	/	/	/	-5	/	/	/
O=C(N/N=C\c1c(O)ccc2ccccc12)c1ccc(S(=O)(=O)N2CCCCC2)cc1	1	-4	6	24*	-1	/	/
COc1ccc(-c2nc(SC(CC(=O)NCCO)c3cccs3)n[nH]2)cc1 (stereo unspecified)	7	-3	-4	0	2	/	/
C#CCOCCOCCOCCNc1nc(N2CCN(C(=O)CCCCCCCCCCNC(=O)[C@H](CO)n3cc(CCCSC)nn3)CC2)nc(N2CCN(C(=O)CCCCCCCCCCNC(=O)[C@H](CCCCN)n3cc(C[C@@H](C)CC)nn3)CC2)n1	11	-12	0	4	-18	/	/
CCn1nnc(-c2ccccc2NC(=O)c2cccc(-n3cnnn3)c2)n1	-1	2	87*	2	8	83*	10
Brc1cccc2sc(N3CCCC3)nc12	2	0	17	-1	5	/	/
COc1ccc2c(c1)cc(C(=O)N[C@@H](CCSC)C(=O)N1CCC[C@H]1C(=O)O)n2C	0	-1	-6	1	-2	/	/
CSc1ccccc1OCc1cc(C(=O)NC2CCc3ccccc32)no1 (stereo unspecified)	2	-6	-1	-10	-9	/	/
Cc1cc(C)cc(NC(=O)Cn2c(-c3ccccc3Cl)nc3ccccc32)c1	1	-6	60*	-5	5	-10	-9
CC1(c2ccccc2)CC(C)(C)N(C(N)=O)c2ccccc21 (stereo unspecified)	3	1	-2	22*	-5	/	/
CCn1ccnc1CN(C)Cc1cn(-c2cc(C)ccc2C)nc1-c1ccccc1	-13	0	-6	20*	5	/	/
O=S(=O)(Nc1nc2ccccc2nc1Nc1cccc(S(=O)(=O)N2CCCCC2)c1)c1ccccc1	4	-6	37*	6	13	4	-2
CN(C)c1ccc(NC(=O)Cn2c(=O)n(Cc3ccccc3)c(=O)c3ccccc32)cc1	10	-2	43*	-1	1	35*	2
COc1ccccc1/C=C/C(=O)OCC(=O)c1c(N)n(C)c(=O)n(C)c1=O	-4	1	48*	2	-1	26	8
CC(C)(C)c1ccc(C(=O)Nn2cnnc2)cc1	4	-3	-4	-26	0	/	/
CC1CCCN(C(=O)c2ccc(S(=O)(=O)N3CCC(c4nc5ccccc5s4)CC3)cc2)C1 (stereo unspecified)	7	2	-2	-4	2	/	/
COc1ccc(OC2CCN(S(=O)(=O)c3ccc(C(C)=O)cc3)CC2)cc1	-20	9	0	9	17	/	/
CCOc1cc(C(=O)OCC(=O)c2c(N)n(C)c(=O)n(C)c2=O)cc(OCC)c1OCC	-1	1	76*	/	-2	61*	1
Cc1ccc(N(Cc2ccc(C(=O)NC3CCCCC3)cc2)S(C)(=O)=O)cc1C	-4	2	31*	-4	-9	34*	-14
SMILES	ZTA counter	LYPLA1 counter	EBNA-1 inhibitor	LANA-H2A inh	LYPLA2 inh	EBNA-1 confirm	ZTA DNA inh trip
CCc1ccc(C(=O)COC(=O)C2CCN(c3ccc(C(F)(F)F)cn3)CC2)cc1	11	2	-5	-1	11	/	/
CCOc1ccccc1CNC(=O)c1ccc(NC(=O)C2=CSCCO2)cc1	-1	2	-2	0	8	/	/
COc1ccc(N2CC(O)=C(c3nc4ccccc4s3)C2=N)cc1	-9	2	53*	1	-2	77*	7
COc1ccc(NC(=O)COc2ccc3c(C)cc(=O)oc3c2)cc1S(=O)(=O)N1CCCCC1	17	-3	101*	/	-8	67*	10
CC1CC(C)CN(S(=O)(=O)c2ccc(C(=O)NCc3ccc4c(c3)OCO4)cc2)C1 (stereo unspecified)	-3	-13	53*	-2	-21	-18	-17
CC1CC(C)(C)CC2(C1)NC(=O)N(CC(=O)Nc1cc([N+](=O)[O-])ccc1F)C2=O (stereo unspecified)	-8	-2	/	-3	-5	/	/
O=C(N/N=C/C1CC2C=CC1C2)c1ccccc1O (stereo unspecified)	-4	-4	-7	-1	-5	/	/
COC(=O)C1=C(N)N(c2ccccc2C(F)(F)F)C2=C(C(=O)CCC2)C1c1ccc2c(c1)OCO2 (stereo unspecified)	0	-1	31*	2	-4	-7	-3
CCn1c(SCC(=O)c2c[nH]c3ccccc23)nnc1-c1cccs1	-3	-7	30*	-6	1	23	12
Cc1cccc(NC(=O)CN2C(=O)N/C(=C\c3ccc(N4CCOCC4)cc3)C2=O)c1	12	-2	34*	2	-10	11	10
CCn1nnc(-c2ccccc2NC(=O)c2ccc(-n3cnnn3)cc2)n1	3	1	4	4	0	/	/
CC(NC(=O)COc1ccc(/C=N/NC(=O)C(=O)Nc2ccccc2Br)cc1)c1ccccc1 (stereo unspecified)	-10	-3	34*	-1	-7	50*	9
CC1CCN(CC(=O)Nc2ccc(S(=O)(=O)N3C(C)CCCC3C)cc2)CC1 (stereo unspecified)	1	0	-2	9	2	/	/
Cc1cc(C(=O)N/N=C/c2ccc(-c3cccc(Br)c3)o2)n[nH]1	-1	-3	35*	-2	-8	16	17
COC(=O)c1ccc(NC(=O)Cn2c(-c3nonc3N)nc3ccccc32)cc1	21	-9	10	3	-12	/	/
C[C@H](NC(=O)c1ccccc1)C(=O)OCC(=O)Nc1sccc1C(N)=O	/	/	/	6	/	/	/
O=C(CSc1nnc(-c2ccc(O)cc2)o1)Nc1ccc2c(c1)OCCO2	-7	-1	34*	1	0	12	9
O=C(COc1ccccc1)NC1CCCCC1	-10	0	6	1	2	/	/
O=C(CSc1ccc([N+](=O)[O-])cn1)Nc1cc(C(F)(F)F)ccc1N1CCOCC1	-10	5	1	1	15	/	/
